The values below come from PubChem BioAssay AID743143 (Broad Institute, 2013).

Potency and affinity values are given separately. Activity calls are given as the source filed them.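 How the source made its calls: active means falling signal curve whose fitted half-maximal dose lies at or below the top valid tested dose; inconclusive means flat fit showing 30 to 70% loss, or poor fit; inactive means rising signal, flat within 30%, or half-maximal dose above top.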

The nature of this assay: HepG2 cell cytotoxicity, dose response, cytotoxicity control, ATP luminescence, dry powder, Set4 (AID 743143).

`O=C(CCNC(=O)c1ccccc1)N[C@@H]1CCCc2ccccc21`: the compound was called inactive.

Regarding `O=C(CCNC(=O)c1ccc(Cl)c(Cl)c1)N[C@@H]1CCCc2ccccc21`, the call was inactive.

`COc1ccccc1C(C)NC(=O)CCNC(=O)c1ccc(Cl)cc1` (centres undefined): the outcome was inactive.

In the case of `O=C(CCCNC(=O)c1ccc(C(F)(F)F)cc1)N[C@@H]1CCCc2ccccc21`, the compound was called inactive.
